# According to PMC7862700, “An all-to-all approach to the identification of sequence-specific readers for epigenetic DNA modifications on cytosine”:
# What was measured:
# Test in all cases: DAPPL (digital affinity profiling via proximity ligation, sequencing); 10 mM Tris-HCl pH 7.5, 50 mM NaCl, 1 mM DTT, 4% glycerol, room temperature, 30 min; GST-TFs on glutathione beads, 16-mer random dsDNA library, 0.1% formaldehyde crosslink after washing; high values mean tight binding
# FEV = molecular target: T1, FEV (Homo sapiens, UniProt Q99581 1-238); conditions: protein: recombinant; tags: N-terminal GST; dsDNA, one strand shown
# T1 sequence: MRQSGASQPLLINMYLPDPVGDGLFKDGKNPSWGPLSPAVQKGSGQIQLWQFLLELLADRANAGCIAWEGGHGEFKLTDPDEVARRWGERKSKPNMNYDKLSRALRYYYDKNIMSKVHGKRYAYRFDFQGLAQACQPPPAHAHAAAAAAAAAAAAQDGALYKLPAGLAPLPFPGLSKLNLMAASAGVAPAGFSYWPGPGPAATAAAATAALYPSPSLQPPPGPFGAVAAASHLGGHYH
# In short: (§1)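 Each value of binding signal is a hexamer's read frequency for a factor divided by the same hexamer's frequency in the tag-only sample. Barcoded, bead-captured GST fusions of human transcription factors made in yeast were pooled with that sample and incubated with 200 nmole of a random double-stranded 16-mer DNA library in Tris/NaCl/DTT/glycerol buffer at room temperature for 30 min. Washing, 0.1% formaldehyde crosslinking, proximity ligation, PCR and Illumina NextSeq500 sequencing followed.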
# ETV5 = ETV5 (Homo sapiens, UniProt P41161 1-510); conditions: protein: recombinant; tags: N-terminal GST; dsDNA, one strand shown
# In short: as §1
# HSF1 = HSF1 (Homo sapiens, UniProt Q00613 1-529); conditions: protein: recombinant; tags: N-terminal GST; chain copies: 3; dsDNA, one strand shown
# In short: as §1
# SPIC = molecular target: T2, SPIC (Homo sapiens, UniProt Q8N5J4 1-248); conditions: protein: recombinant; tags: N-terminal GST; dsDNA, one strand shown
# T2 sequence: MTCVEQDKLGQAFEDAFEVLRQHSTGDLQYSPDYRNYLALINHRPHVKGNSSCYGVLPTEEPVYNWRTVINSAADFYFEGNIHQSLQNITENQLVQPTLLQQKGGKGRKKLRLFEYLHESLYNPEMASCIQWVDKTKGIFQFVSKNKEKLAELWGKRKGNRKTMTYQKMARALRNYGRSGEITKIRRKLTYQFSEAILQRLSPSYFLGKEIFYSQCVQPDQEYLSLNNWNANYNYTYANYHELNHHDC
# In short: as §1
# ELF4 = ELF4 (Homo sapiens, UniProt Q99607 1-663); conditions: protein: recombinant; tags: N-terminal GST; dsDNA, one strand shown
# In short: as §1
# ELK4 = molecular target: T3, ELK4 (Homo sapiens, UniProt P28324-2 1-405); conditions: protein: recombinant; tags: N-terminal GST; dsDNA, one strand shown
# T3 sequence: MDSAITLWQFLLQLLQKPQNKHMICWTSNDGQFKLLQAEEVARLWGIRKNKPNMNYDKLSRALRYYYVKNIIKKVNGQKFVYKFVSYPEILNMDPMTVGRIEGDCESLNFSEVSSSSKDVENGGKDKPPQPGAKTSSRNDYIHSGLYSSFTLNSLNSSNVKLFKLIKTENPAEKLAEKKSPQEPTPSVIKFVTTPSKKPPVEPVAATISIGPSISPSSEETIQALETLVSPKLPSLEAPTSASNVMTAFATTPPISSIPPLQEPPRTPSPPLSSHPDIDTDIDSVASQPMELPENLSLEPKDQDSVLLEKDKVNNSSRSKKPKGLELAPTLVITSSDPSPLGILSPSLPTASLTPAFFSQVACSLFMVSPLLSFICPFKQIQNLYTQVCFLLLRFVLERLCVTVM
# In short: as §1
# ETV2 = molecular target: T4, ETV2 (Homo sapiens, UniProt O00321 1-342); conditions: protein: recombinant; tags: N-terminal GST; dsDNA, one strand shown
# T4 sequence: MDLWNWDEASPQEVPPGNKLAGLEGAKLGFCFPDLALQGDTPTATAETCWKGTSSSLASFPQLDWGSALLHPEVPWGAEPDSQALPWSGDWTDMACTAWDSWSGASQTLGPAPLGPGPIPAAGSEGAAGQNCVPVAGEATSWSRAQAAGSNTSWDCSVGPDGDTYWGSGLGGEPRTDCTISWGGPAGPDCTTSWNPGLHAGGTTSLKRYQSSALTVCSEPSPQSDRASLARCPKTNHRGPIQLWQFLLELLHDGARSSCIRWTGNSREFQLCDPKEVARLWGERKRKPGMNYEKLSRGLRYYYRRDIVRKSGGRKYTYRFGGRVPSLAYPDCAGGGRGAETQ
# In short: as §1
# ELF3 = molecular target: T5, ELF3 (Homo sapiens, UniProt P78545 1-371); conditions: protein: recombinant; tags: N-terminal GST; dsDNA, one strand shown
# T5 sequence: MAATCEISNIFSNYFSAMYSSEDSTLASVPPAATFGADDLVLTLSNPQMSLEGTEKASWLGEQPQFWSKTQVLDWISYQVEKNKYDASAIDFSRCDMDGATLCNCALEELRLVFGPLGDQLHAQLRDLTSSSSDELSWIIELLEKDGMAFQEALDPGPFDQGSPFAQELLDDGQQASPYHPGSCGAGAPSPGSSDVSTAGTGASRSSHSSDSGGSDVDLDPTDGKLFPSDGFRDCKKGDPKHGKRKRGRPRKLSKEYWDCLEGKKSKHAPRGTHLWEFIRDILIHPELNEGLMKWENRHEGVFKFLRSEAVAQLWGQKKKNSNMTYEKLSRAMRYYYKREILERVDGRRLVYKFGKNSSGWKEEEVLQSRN
# In short: as §1
# CRX = CRX (Homo sapiens, UniProt O43186 1-299); conditions: protein: recombinant; tags: N-terminal GST; dsDNA, one strand shown
# In short: as §1
# ETV1 = ETV1 (Homo sapiens, UniProt P50549 1-477); conditions: protein: recombinant; tags: N-terminal GST; dsDNA, one strand shown
# In short: as §1
# ERF = molecular target: T6, ERF (Homo sapiens, UniProt P50548 1-548); conditions: protein: recombinant; tags: N-terminal GST; dsDNA, one strand shown
# T6 sequence: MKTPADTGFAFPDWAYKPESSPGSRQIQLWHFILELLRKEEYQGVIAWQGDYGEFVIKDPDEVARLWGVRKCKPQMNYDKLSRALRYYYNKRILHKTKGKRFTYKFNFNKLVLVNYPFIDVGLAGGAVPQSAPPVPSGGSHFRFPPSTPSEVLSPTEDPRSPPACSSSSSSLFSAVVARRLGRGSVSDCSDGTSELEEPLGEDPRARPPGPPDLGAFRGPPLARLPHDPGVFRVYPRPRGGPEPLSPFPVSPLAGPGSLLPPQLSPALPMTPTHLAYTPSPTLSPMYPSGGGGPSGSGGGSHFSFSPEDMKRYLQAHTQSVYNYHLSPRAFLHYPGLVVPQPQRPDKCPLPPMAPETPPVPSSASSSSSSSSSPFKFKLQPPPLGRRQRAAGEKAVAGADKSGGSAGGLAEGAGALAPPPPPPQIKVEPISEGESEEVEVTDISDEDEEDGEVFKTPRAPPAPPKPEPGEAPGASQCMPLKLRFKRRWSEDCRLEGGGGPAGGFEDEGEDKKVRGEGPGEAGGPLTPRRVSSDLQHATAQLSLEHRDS
# In short: as §1
# ETV3L = molecular target: T7, ETV3L (Homo sapiens, UniProt Q6ZN32 1-361); conditions: protein: recombinant; tags: N-terminal GST; dsDNA, one strand shown
# T7 sequence: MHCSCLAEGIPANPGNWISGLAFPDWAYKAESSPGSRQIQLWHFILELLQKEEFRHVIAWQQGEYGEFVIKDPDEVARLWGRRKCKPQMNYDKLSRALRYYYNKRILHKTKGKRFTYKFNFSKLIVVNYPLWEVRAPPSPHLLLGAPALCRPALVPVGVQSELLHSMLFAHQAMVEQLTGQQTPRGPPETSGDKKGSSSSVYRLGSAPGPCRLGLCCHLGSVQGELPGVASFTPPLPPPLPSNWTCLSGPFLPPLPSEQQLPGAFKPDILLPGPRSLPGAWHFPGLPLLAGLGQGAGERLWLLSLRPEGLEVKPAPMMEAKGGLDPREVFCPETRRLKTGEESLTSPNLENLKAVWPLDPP
# In short: as §1
# ETS2 = molecular target: T8, ETS2 (Homo sapiens, UniProt P15036 1-469); conditions: protein: recombinant; tags: N-terminal GST; dsDNA, one strand shown
# T8 sequence: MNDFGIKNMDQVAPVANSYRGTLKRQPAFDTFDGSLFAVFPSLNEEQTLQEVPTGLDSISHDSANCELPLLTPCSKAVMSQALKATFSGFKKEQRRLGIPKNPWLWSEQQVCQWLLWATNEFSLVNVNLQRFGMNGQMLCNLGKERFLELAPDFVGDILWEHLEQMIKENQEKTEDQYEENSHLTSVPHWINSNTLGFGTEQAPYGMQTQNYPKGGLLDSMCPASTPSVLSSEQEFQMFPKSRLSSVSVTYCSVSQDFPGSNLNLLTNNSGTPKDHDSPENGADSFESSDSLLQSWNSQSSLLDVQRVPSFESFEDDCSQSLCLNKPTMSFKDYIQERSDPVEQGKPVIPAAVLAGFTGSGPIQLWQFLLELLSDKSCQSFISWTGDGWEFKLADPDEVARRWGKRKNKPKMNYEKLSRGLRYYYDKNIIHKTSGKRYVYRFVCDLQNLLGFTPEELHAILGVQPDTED
# In short: as §1
# SPDEF = molecular target: T9, SPDEF (Homo sapiens, UniProt O95238 1-335); conditions: protein: recombinant; tags: N-terminal GST; dsDNA, one strand shown
# T9 sequence: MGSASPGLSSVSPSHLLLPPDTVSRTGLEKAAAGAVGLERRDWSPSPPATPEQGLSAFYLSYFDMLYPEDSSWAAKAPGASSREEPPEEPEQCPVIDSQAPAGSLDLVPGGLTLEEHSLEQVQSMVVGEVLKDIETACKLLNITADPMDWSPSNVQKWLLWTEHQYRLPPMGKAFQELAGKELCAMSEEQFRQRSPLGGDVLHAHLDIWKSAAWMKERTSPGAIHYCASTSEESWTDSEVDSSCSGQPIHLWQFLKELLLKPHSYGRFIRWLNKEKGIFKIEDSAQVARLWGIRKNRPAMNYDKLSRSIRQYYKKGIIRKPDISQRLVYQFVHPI
# In short: as §1
# ETV7 = molecular target: T10, ETV7 (Homo sapiens, UniProt Q9Y603 1-341); conditions: protein: recombinant; tags: N-terminal GST; dsDNA, one strand shown
# T10 sequence: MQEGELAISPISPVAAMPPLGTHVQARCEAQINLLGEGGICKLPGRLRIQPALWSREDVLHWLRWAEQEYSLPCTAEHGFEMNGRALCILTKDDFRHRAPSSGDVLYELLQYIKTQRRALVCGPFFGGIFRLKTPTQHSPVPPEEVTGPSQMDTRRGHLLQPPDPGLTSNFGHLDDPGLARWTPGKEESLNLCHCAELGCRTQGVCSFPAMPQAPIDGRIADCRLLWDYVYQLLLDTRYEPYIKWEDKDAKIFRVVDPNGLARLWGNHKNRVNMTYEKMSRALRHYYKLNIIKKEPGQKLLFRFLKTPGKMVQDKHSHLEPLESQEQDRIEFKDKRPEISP
# In short: as §1
# ELF5 = molecular target: T11, ELF5 (Homo sapiens, UniProt Q9UKW6-2 1-255); conditions: protein: recombinant; tags: N-terminal GST; dsDNA, one strand shown
# T11 sequence: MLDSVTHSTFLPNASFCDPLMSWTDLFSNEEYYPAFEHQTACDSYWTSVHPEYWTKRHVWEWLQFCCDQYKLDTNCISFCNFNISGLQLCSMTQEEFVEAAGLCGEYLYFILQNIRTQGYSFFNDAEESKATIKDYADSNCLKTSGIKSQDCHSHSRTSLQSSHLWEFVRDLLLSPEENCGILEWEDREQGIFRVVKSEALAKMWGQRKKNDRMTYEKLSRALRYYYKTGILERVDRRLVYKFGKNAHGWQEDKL
# In short: as §1
# ETV3 = molecular target: T12, ETV3 (Homo sapiens, UniProt P41162-2 1-143); conditions: protein: recombinant; tags: N-terminal GST; dsDNA, one strand shown
# T12 sequence: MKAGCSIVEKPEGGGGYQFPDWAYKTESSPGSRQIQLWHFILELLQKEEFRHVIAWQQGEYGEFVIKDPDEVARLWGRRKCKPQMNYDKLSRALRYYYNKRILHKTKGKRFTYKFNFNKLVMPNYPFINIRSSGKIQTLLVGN
# In short: as §1
# ETV6 = ETV6 (Homo sapiens, UniProt P41212 1-452); conditions: protein: recombinant; tags: N-terminal GST; dsDNA, one strand shown
# In short: as §1
# Sequence of ETV6 (P41212 whole entry): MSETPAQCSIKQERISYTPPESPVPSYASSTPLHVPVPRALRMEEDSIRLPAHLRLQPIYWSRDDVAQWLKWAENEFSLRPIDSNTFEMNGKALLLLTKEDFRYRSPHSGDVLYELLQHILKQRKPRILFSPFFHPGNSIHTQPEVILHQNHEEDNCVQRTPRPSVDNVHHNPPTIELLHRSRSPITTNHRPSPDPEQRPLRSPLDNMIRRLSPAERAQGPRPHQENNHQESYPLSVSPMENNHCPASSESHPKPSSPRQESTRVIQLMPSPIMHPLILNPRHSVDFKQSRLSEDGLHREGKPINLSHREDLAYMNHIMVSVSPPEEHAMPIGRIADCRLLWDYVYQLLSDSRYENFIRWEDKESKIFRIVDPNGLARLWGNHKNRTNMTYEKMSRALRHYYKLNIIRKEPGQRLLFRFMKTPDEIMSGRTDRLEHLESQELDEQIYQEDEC
# Sequence of ETV5 (P41161 whole entry): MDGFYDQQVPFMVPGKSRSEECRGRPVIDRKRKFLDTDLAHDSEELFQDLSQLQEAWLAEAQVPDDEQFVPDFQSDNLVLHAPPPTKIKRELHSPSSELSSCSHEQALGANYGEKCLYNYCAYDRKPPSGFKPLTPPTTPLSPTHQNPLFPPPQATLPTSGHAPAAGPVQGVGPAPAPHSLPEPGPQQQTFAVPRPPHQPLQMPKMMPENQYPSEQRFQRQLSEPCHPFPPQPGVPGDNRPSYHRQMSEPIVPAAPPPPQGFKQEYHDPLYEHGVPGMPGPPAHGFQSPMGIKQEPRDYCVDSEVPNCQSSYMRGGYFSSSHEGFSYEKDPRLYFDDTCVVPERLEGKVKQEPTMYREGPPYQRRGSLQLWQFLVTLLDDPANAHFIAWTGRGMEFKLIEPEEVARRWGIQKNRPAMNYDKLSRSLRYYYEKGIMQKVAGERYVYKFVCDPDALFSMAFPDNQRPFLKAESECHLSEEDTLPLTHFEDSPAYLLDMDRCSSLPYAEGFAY
# Sequence of ETV1 (P50549 whole entry): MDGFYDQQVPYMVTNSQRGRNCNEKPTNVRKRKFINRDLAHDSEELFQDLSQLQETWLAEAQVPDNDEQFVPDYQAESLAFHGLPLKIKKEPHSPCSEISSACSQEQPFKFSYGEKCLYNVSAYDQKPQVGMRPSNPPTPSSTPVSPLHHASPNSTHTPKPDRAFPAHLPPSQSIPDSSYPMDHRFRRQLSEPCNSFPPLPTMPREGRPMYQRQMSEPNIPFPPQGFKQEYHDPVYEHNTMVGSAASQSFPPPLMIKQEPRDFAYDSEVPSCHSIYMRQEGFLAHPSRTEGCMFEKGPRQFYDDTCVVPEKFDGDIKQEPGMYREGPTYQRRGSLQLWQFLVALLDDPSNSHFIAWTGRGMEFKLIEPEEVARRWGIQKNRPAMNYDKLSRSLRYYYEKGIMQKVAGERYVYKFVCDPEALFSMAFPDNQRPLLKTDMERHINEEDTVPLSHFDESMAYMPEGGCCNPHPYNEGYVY
# Sequence of CRX (O43186 whole entry): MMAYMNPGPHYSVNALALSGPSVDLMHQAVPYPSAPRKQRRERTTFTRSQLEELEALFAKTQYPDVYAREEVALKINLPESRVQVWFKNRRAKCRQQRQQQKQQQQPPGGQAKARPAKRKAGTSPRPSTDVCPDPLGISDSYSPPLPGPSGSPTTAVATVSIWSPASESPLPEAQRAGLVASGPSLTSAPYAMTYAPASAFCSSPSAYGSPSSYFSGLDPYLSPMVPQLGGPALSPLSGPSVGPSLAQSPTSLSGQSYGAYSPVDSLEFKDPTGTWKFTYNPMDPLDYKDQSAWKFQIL
# Sequence of HSF1 (Q00613 whole entry): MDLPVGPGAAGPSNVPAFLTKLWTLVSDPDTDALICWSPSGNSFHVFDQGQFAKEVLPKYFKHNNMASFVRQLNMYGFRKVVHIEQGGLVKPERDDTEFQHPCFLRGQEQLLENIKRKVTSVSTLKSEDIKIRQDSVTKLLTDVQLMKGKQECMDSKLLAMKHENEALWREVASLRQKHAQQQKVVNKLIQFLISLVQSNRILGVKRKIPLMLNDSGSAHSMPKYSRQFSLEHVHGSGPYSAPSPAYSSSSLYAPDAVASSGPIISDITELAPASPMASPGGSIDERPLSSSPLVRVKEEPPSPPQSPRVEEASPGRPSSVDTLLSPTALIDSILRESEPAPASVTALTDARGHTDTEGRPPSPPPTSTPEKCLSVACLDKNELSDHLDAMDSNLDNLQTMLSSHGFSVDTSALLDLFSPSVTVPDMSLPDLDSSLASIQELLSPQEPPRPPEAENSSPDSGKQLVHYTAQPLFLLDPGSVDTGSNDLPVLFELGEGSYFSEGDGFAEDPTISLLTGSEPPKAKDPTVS
# Sequence of ELF4 (Q99607 whole entry): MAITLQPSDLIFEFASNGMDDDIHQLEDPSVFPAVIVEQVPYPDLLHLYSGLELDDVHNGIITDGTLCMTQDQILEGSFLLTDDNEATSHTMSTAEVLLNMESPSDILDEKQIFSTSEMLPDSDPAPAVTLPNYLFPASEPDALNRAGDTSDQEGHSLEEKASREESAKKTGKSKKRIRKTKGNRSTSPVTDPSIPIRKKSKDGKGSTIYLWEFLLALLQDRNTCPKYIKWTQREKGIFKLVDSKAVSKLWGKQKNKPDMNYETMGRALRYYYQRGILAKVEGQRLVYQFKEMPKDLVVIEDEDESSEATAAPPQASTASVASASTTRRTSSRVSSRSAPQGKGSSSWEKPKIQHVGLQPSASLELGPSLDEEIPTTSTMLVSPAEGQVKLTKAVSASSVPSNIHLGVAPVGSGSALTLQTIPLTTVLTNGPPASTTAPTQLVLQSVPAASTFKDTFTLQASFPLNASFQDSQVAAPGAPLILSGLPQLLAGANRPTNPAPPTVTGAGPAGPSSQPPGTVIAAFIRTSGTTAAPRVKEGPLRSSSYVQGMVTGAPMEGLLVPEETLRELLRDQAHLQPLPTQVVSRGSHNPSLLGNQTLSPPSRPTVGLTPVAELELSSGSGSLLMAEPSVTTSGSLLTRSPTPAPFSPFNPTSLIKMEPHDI
sequence,measurement,setting,value
GATGAC,binding signal,FEV,"1.47 fold enrichment (6-mer frequency, TF over GST control)"
same,binding signal,ETV5,"1.49 fold enrichment (6-mer frequency, TF over GST control)"
same,binding signal,HSF1,"1.27 fold enrichment (6-mer frequency, TF over GST control)"
same,binding signal,SPIC,"1.15 fold enrichment (6-mer frequency, TF over GST control)"
same,binding signal,ELF4,"1.56 fold enrichment (6-mer frequency, TF over GST control)"
same,binding signal,ELK4,"1.42 fold enrichment (6-mer frequency, TF over GST control)"
same,binding signal,ETV2,"1.35 fold enrichment (6-mer frequency, TF over GST control)"
same,binding signal,ELF3,"1.48 fold enrichment (6-mer frequency, TF over GST control)"
same,binding signal,CRX,"1.26 fold enrichment (6-mer frequency, TF over GST control)"
same,binding signal,ETV1,"1.55 fold enrichment (6-mer frequency, TF over GST control)"
same,binding signal,ERF,"1.45 fold enrichment (6-mer frequency, TF over GST control)"
same,binding signal,ETV3L,"1.53 fold enrichment (6-mer frequency, TF over GST control)"
same,binding signal,ETS2,"1.44 fold enrichment (6-mer frequency, TF over GST control)"
same,binding signal,SPDEF,"1.55 fold enrichment (6-mer frequency, TF over GST control)"
same,binding signal,ETV7,"1.61 fold enrichment (6-mer frequency, TF over GST control)"
same,binding signal,ELF5,"1.53 fold enrichment (6-mer frequency, TF over GST control)"
same,binding signal,ETV3,"1.56 fold enrichment (6-mer frequency, TF over GST control)"
same,binding signal,ETV6,"1.43 fold enrichment (6-mer frequency, TF over GST control)"
